According to PubChem BioAssay:
Calls of active or inactive are those of the source. Unless noted, how the calls were made is not given here.

Columns and labels:
[1] = anti-His antibody binders, primary screen, artefact control for SMM control protein annotation, biochemical, small-molecule microarray, 635 nm fluorescence (AID 1128); conditions: anti-His Alexa647 antibody binding, higher = more signal;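 further: score merges feature fluorescence with signal-to-noise for each printed compound spot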
[2] = test system: Human papillomavirus type 1a E7 protein (residues 1-88); experiment: HPV1a E7 small-molecule binders, primary screen, biochemical, small-molecule microarray, residues 1-88, 635 nm (AID 1129); conditions: small-molecule microarray binding, fluorescence 635 nm; higher = more signal
[3] = biological target: Focal adhesion kinase 1 (Homo sapiens) (UniProt Q05397); experiment: small-molecule microarray binders of FAK, primary screen, biochemical, 635/667 nm fluorescence, BSA, DTT (AID 1130); conditions: PTK2 binding, 635 nm fluorescence, higher = more signal;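 further: composite of spot emission at 667 nm and signal to noise over triplicate slides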
[4] = test system: Fibrinogen (Alexa647-labelled); experiment: fibrinogen binders on compound microarrays, profiling panel, artefact control for SMM control-protein annotation, biochemical, small-molecule microarray, 635/667 nm fluorescence (AID 1131); conditions: fibrinogen-A647 binding fluorescence, higher = more signal;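 further: z-score merges 667 nm fluorescence with per-spot signal-to-noise over triplicate slides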
[5] = biological target: Follistatin (Homo sapiens) (UniProt P19883); experiment: follistatin binders on small-molecule microarrays, primary screen, biochemical, small-molecule microarray, 635/667 nm fluorescence (AID 1132); conditions: FST binding, 635 nm fluorescence, higher = more signal
[6] = biological target: Fibroblast growth factor 2 (Homo sapiens) (UniProt P09038); experiment: FGF2 binders on small-molecule microarrays, primary screen, biochemical, small-molecule microarray, 635/667 nm fluorescence (AID 1133); conditions: small-molecule microarray binding, FGF2, fluorescence 635/667; higher = more signal
[7] = mitochondrial membrane potential change in A549 cells, profiling panel, cell-based, JC-1 fluorescence, basal, 24 h, 100 nL (AID 1138); conditions: higher = more signal;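 further: A549 lung adenocarcinoma cells under basal conditions with no added stimulus; test concentration not given here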
Lefty1 = Lefty1 binders on small-molecule microarrays, primary screen, biochemical, small-molecule microarray, 635/667 nm fluorescence (AID 1139); conditions: small-molecule microarray binding, fluorescence 635/667; higher = more signal
[8] = test system: wheat germ agglutinin (Triticum aestivum), Alexa647-labelled; experiment: wheat germ agglutinin binders on compound microarrays, profiling panel, artefact control for SMM control-protein annotation, biochemical, small-molecule microarray, 635/667 nm fluorescence (AID 1140); conditions: WGA-A647 binding, 635 nm fluorescence, higher = more signal;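 further: score merges 667 nm feature emission with signal to noise over triplicate slides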
[9] = biological target: Luciferin 4-monooxygenase (Photinus pyralis) (UniProt P08659); experiment: firefly luciferase enzyme inhibitors, primary screen, biochemical, luminescence, purified enzyme, 2006 set (AID 1141); conditions: SteadyGlo luminescence, 30 min, higher = more signal, called active from +8 up or from −8 down;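 further: cell-free assay with purified firefly luciferase at 100 ng per well in PBS; test concentration not given here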
[10] = test system: Wnt5a (protein binding on small-molecule microarray); experiment: Wnt5a binders on small-molecule microarray, primary screen, biophysical, 635/667 nm fluorescence (AID 1142); conditions: 635 nm fluorescence, higher = more signal;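 further: fluorescence read at 667 nm with signal to noise per printed feature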
[11] = cell viability in Huh7 cells, primary screen, cytotoxicity control for HCV replication inhibitor project, CellTiter-Glo luminescence, basal, 48 h (AID 1143); conditions: Huh7 HCV replicon, higher = more signal, called active from +8 up or from −8 down;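 further: Huh7 hepatoma cells carrying a hepatitis C replication reporter with no stimulus; test concentration not given here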
[12] = P. aeruginosa biofilm formation inhibitors, primary screen, PAO1 strain, BacTiter-Glo luminescence, LB-PBS (AID 1144); conditions: 12 h, higher = more signal
[13] = CREB reporter modulators without forskolin, primary screen, cell-based, PC12, CRE-LacZ reporter, unstimulated (AID 1145); conditions: no forskolin, luminescence, 4.5 h, higher = more signal, called active from +8 up or from −8 down
[14] = CREB reporter modulators under forskolin, primary screen, cell-based, PC12, CRE-LacZ reporter, forskolin-stimulated (AID 1146); conditions: luminescence, 4.5 h, higher = more signal, called active from +8 up or from −8 down;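 further: PC12 cells with 6xCRE LacZ reporter stimulated by forskolin 10 µM; beta-galactosidase reporter signal reflecting CREB driven transcription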
[15] = biological target: Streptavidin (Streptomyces avidinii) (UniProt P22629); experiment: streptavidin binders on small-molecule microarray, primary screen, artefact control for SMM compound annotation, biophysical, 635/667 nm fluorescence (AID 1147); conditions: streptavidin binding, higher = more signal;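 further: signal reflects streptavidin binding to arrayed compounds as a control protein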
[16] = small-molecule binders of probe aInhba, primary screen, biochemical, small-molecule microarray, 635/667 nm fluorescence (AID 1148); conditions: higher = more signal;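 further: score merges 667nm spot fluorescence with signal-to-noise for antibody binding to printed compounds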
Torsin-1A (Homo sapiens) [17] = biological target: Torsin-1A (Homo sapiens) (UniProt O14656); experiment: torsin A binders from cell lysate, primary screen, small-molecule microarray, wild-type, 635/667 nm (AID 1149); conditions: COS7 hTOR1A-WT lysate, 635 nm fluorescence, higher = more signal
Torsin-1A (Homo sapiens) [18] = biological target: Torsin-1A (Homo sapiens) (UniProt O14656); experiment: small-molecule binders of mutant TOR1A in lysate, primary screen, cell lysate, small-molecule microarray, COS7 lysate, 635/667 nm fluorescence (AID 1150); conditions: COS7 hTOR1A mutant lysate, 635 nm fluorescence, higher = more signal;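 further: score pools 667 nm emission and signal to noise measuring lysate protein binding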
[19] = test system: Sonic hedgehog protein (Shh); experiment: small-molecule binders of Shh protein, primary screen, biochemical, small-molecule microarray, 635/667 nm fluorescence (AID 1151); conditions: small-molecule microarray binding, 635 nm fluorescence; higher = more signal;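 further: Shh protein binding to compounds spotted on small-molecule microarray slides; score combines spot fluorescence intensity with signal-to-noise across triplicate slides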

Streptavidin (Streptomyces avidinii), sequence (P22629 whole entry, looked up): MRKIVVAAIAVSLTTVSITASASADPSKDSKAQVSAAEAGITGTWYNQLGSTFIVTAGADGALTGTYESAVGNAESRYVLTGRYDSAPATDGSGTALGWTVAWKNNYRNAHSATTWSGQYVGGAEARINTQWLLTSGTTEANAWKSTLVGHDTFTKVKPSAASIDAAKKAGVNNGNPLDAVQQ
Luciferin 4-monooxygenase (Photinus pyralis), sequence (P08659 whole entry, looked up): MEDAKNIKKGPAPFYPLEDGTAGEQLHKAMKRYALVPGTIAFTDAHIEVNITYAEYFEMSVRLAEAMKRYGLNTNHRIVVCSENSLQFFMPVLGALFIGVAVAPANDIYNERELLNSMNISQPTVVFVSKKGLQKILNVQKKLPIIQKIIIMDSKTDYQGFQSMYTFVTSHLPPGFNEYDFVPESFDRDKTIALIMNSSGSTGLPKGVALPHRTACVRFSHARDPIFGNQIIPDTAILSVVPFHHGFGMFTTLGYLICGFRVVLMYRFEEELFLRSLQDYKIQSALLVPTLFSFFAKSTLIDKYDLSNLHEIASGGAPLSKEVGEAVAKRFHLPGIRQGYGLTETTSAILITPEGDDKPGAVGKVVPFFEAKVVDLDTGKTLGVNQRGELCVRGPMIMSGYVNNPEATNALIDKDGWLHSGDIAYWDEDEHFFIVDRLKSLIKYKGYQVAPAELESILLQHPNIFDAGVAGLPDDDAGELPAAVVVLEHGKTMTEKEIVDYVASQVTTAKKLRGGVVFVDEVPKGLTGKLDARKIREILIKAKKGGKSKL
Fibroblast growth factor 2 (Homo sapiens), sequence (P09038 whole entry, looked up): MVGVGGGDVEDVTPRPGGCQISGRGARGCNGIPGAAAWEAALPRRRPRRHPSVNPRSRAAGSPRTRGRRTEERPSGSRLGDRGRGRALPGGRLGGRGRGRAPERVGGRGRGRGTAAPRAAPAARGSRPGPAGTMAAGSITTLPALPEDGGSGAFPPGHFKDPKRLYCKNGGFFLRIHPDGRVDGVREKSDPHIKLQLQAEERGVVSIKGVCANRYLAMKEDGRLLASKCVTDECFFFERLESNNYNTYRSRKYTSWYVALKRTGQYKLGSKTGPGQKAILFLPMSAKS
Torsin-1A (Homo sapiens), sequence (O14656 whole entry, looked up): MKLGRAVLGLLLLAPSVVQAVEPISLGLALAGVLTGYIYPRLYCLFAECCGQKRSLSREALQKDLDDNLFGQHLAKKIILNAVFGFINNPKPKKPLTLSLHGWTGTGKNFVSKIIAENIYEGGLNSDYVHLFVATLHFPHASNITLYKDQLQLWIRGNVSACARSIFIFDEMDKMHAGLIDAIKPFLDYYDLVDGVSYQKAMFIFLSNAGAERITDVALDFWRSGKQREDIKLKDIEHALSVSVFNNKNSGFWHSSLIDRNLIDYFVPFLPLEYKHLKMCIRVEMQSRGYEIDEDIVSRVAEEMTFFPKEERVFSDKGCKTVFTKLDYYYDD
Focal adhesion kinase 1 (Homo sapiens), sequence (Q05397 whole entry, looked up): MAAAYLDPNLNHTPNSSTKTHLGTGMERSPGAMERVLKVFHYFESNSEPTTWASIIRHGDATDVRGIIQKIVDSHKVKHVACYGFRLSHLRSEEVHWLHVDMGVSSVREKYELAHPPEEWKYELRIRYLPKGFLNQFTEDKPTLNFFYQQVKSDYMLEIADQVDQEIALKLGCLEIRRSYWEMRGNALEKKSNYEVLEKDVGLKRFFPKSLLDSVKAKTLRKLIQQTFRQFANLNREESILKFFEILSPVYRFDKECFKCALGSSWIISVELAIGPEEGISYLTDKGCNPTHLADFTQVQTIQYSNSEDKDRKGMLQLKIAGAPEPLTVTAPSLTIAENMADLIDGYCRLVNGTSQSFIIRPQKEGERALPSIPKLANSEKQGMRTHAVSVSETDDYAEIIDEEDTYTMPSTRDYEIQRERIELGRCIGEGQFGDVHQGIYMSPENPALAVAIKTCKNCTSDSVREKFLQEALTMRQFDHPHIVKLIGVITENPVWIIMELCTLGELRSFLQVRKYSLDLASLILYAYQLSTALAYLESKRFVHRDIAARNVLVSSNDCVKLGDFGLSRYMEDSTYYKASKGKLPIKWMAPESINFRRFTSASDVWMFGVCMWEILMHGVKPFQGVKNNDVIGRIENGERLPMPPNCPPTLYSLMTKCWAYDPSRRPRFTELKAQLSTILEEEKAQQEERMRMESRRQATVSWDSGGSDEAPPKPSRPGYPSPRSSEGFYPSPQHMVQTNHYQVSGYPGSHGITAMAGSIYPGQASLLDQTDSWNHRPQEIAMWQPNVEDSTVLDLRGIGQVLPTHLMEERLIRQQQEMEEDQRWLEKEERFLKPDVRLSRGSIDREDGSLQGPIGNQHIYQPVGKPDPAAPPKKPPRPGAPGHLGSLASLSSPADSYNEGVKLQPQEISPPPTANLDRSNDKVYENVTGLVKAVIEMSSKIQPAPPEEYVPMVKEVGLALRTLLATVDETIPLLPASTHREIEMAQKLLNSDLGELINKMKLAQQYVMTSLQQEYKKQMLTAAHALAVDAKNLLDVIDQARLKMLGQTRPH
Follistatin (Homo sapiens), sequence (P19883 whole entry, looked up): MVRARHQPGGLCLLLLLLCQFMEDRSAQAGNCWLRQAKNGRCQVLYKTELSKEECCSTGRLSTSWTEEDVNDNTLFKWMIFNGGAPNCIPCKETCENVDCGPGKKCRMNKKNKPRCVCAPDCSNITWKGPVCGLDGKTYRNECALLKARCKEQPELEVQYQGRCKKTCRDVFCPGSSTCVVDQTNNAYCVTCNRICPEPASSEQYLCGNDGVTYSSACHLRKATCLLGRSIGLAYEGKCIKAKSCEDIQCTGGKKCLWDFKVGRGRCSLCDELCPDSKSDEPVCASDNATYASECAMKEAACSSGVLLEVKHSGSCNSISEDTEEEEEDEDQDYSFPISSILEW

Row | Structure (SMILES) | composite z-score [1] | composite z-score [2] | composite z-score [3] | composite z-score [4] | composite z-score [5] | composite z-score [6] | z-score [7] | composite z-score (Lefty1) | composite z-score [8] | z-score [9] | composite z-score [10] | z-score [11] | z-score [12] | z-score [13] | z-score [14] | composite z-score [15] | composite z-score [16] | composite z-score (Torsin-1A (Homo sapiens) [17]) | composite z-score (Torsin-1A (Homo sapiens) [18]) | composite z-score [19]
1 | C=C(/C(=C/C[C@H](OC(C)=O)c1cccc(OCCO)c1)c1cnc2ccccc2c1)C(C)C | -0.373 | 0.68 | 0.151 | -0.325 | 1.36 | 0.429 | 1.61 | 1.08 | 0.961 | -1.19 (inactive) | 0.217 | -0.262 (inactive) | 0.424 (inactive) | 5.97 (inactive) | -0.323 (inactive) | 0.653 | 0.124 | 0.04 | 0.491 | 2
2 | COc1ccc([Si](C)(C)[C@@H]2[C@@H](CC(=O)N3Cc4ccccc4C[C@H]3CO)O[C@]3(C(=O)N(C)c4ccccc43)[C@H]2C)cc1 | 1.94 | 1.17 | 0.0712 | 0.855 | 1.52 | 1.68 | 0.0779 | 1.57 | 1.02 | -0.497 (inactive) | 0.269 | -7.08 (inactive) | -1.58 (inactive) | 10.2 (active) | -1.92 (inactive) | 1.64 | 0.189 | 0.783 | 0.741 | 2.03
3 | COC(=O)[C@@]1(Cc2ccc(OC)cc2)[C@H]2c3cc(C(=O)N(C)C)n(Cc4ccc(Cl)c(C(F)(F)F)c4)c3C[C@H]2CN1C(=O)c1ccccc1 | 1.99 | 1.22 | 0.71 | 0.982 | 0.655 | -0.451 | 0.0187 | -0.68 | 1.22 | 1.65 (inactive) | 0.758 | -2.81 (inactive) | 0.275 (inactive) | 2.87 (inactive) | 2.18 (inactive) | 0.725 | 0.515 | -0.213 | 0.234 | -0.988
4 | O=C1C2C=CC(C(O)c3ccccc3)N(Nc3ccccc3F)C2C(=O)N1c1ccccc1 (stereo not given) | 0.513 | 0.506 | 0.0669 | 0.168 | -0.0118 | -0.248 | 0.462 | 0.347 | 0.0842 | 0.541 (inactive) | 0.1 | -1.7 (inactive) | 0.298 (inactive) | 0.0707 (inactive) | 0.39 (inactive) | 0.23 | -0.127 | -0.292 | -0.493 | -0.244
5 | CCCC[C@@H]1C[C@H]1[C@@H](NC(=O)c1cccs1)c1ccc(C(F)(F)F)cc1 | 0.904 | -0.654 | -0.0276 | -0.364 | 0.301 | -0.38 | 0.503 | 0.222 | -0.945 | 1.2 (inactive) | -0.553 | -0.368 (inactive) | 0.195 (inactive) | 0.962 (inactive) | 1.57 (inactive) | 0.189 | -0.147 | -0.848 | -0.589 | 0.652
6 | CC(C)[Si](C#CCCCC#N)(O[C@H](c1ccccc1)c1cn([C@H](CO)Cc2ccccc2)nn1)C(C)C | -0.135 | 1.12 | 0.26 | 0.975 | 1.14 | 0.812 | 0.162 | 0.385 | 0.231 | -0.175 (inactive) | -0.187 | -0.248 (inactive) | -0.747 (inactive) | -0.463 (inactive) | 1.01 (inactive) | 1.18 | -0.108 | 0.531 | 0.477 | 0.774
7 | CCOc1cc(C(O)C2C=CC3C(=O)N(c4ccccc4)C(=O)C3N2Nc2ccc(C#N)cc2)ccc1O (stereo not given) | 1.29 | 0.161 | 0.471 | 0.961 | 0.765 | -0.667 | -0.00105 | 0.113 | 0.961 | -0.519 (inactive) | -0.162 | 0.423 (inactive) | -0.485 (inactive) | -0.525 (inactive) | 0.201 (inactive) | 0.999 | 0.288 | 0.258 | 0.115 | -0.373
8 | C=C(CCCC)/C(=C/C[C@@H](OC(=O)c1ccncc1)c1ccccc1OCCO)c1cnc2ccccc2c1 | 0.433 | 1.12 | 0.0585 | 0.963 | 1.44 | 1.43 | 1.34 | 1.61 | 1.17 | -0.514 (inactive) | 0.944 | -2.5 (inactive) | 0.207 (inactive) | 10.3 (active) | 0.689 (inactive) | 1.16 | 0.11 | 0.49 | -0.239 | 2.17
9 | CCCCCCc1nc(C2CC2)cc2c1[Si](C(C)C)(C(C)C)OC2 | -1.08 | -1.14 | -0.295 | 0.691 | -0.706 | -0.644 | -1.37 | -0.568 | -0.222 | 0.766 (inactive) | -0.306 | -2.44 (inactive) | -0.486 (inactive) | 1.59 (inactive) | 0.997 (inactive) | 0.312 | -0.261 | -0.522 | -0.751 | -0.694
10 | O=C1O[C@@H](c2ccccc2)[C@@H](c2ccccc2)N2[C@@H](c3ccccc3OCCO)[C@]3(C(=O)Nc4ccc(C#CCCO)cc43)[C@@H](C(=O)N3CCCCCCC3)[C@H]12 | 3.38 | 1.3 | 4.83 | 0.958 | 1.55 | 1.14 | 0.163 | 1.87 | 1.74 | 0.205 (inactive) | 2.37 | -3.74 (inactive) | -0.163 (inactive) | 0.245 (inactive) | 0.337 (inactive) | 4.08 | 2.42 | 3.06 | 2.96 | 1.78
